Data on 11 compounds can be found in PubChem BioAssay (NCATS).

In assay [1] the target is Alpha-galactosidase A (Homo sapiens) (UniProt P06280). The assay is described as follows: Counterscreen for Glucocerebrosidase Inhibitors: qHTS Assay for Human alpha-Galactosidase at pH 4.5 (AID 992). Note: 0% is about no effect. Summed up: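 Read-out is 4-methylumbelliferone fluorescence (365 nm excitation, 440 nm emission) after a pH 10 NaOH/glycine stop. Reactions held 2 nM enzyme and 80 uM substrate at pH 4.5 for 20 min at room temperature.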

Assay [2] concerns the target alpha-glucosidase (Oryza sativa, rice) (UniProt Q653V4). The assay is described as follows: Counterscreen for Glucocerebrosidase Inhibitors: qHTS Assay for Rice alpha-Glucosidase at pH 5.0 (AID 997).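 Note: 0% = full activity with enzyme and -100% = basal without enzyme.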 Summed up: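 Rice alpha-glucosidase (4 nM final) with 400 uM 4-methylumbelliferyl-alpha-D-glucopyranoside in citrate buffer pH 5.0, 20 min at room temperature, stopped at pH 10; fluorescence 365/440 nm, compounds 0.7 nM–77 uM, AC50 from Hill fits.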

The nature of assay [3]: Validation of Assay for Modulators of Lamin A Splicing (AID 1459; active = well fitted curve in the direction sought with a large enough effect in the signal ratio; the % refers to the signal ratio;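 note: cells exposed to compound for two days before reading; 0% is about no effect; ratio rise marks activators and ratio drop marks inhibitors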). In outline:
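Dual-reporter HeLa S3 line (lamin A-EGFP minigene, DsRed2) treated with compounds 48 hrs, 0.5% DMSO final. Endpoint: EGFP/DsRed2 total intensity ratio from laser-scanning microplate cytometry.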

The nature of assay [4]: qHTS Assay for Lipid Storage Modulators (AID 1519; calls by dose curve; for activity change, negative = inhibition: % is set by controls: 0 for no effect and ±100 for the full control effect). The conditions noted are these: Drosophila S3 cells, BODIPY lipid droplet/cell ratio, laser cytometry, cells loaded with oleic acid. Summed up:
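Cells seeded at 5,000 per well were treated with compounds over a concentration series and loaded with oleic acid (400 uM, as added). Lipid droplet fluorescence (488 nm excitation, 500-530 nm channel) was read by laser-scanning cytometry and normalized to 20 uM Triacsin C.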

Assay [5] has as its target DNA repair nuclease/redox regulator APEX1 (Homo sapiens) (UniProt P27695). The assay is described as follows: qHTS Validation Assay for Inhibitors of the Human Apurinic/apyrimidinic Endonuclease 1 (APE1) (AID 1705;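 note: TAMRA fluorescence gain over two minutes as APE1 cuts a quenched THF abasic duplex; % is set by controls: 0 for no effect and ±100 for the full control effect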). In outline:
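Substrate: 50 nM final fluorophore/quencher THF-abasic duplex. Enzyme preincubated with compounds 15 min, RT. Progress derived from fluorescence difference, third minus first kinetic read.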

Assay [6] is described as follows: Counterscreen for APE1 Inhibitors: Fluorescent Dye Displacement Validation Assay (AID 1707).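 Note: plate controls were ThO with dsDNA and no compound for no effect and ThO without dsDNA for full effect.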 In outline: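 ThO 250 nM + dsDNA 50 nM (THF abasic site, 5'-TAMRA), Tris-HCl pH7.5/50mM NaCl/2 mM MgCl2/0.01% Tween-20; compounds pin-transferred; ex 480/em 540 nm endpoint. Neutral = no compound; no-DNA ThO wells = negative control.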
Assay [7] in a line: Cell Viability - LYMP2-024 (AID 988).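 Note: plate controls were DMSO only for no effect and 92 µM tetraoctylammonium bromide for full effect; nearly all actives have a fitted effect of over 60% in size.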 In outline:
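Human lymphoblastoid cells (2500/well) in complete medium were preincubated 5 hr at 37 C, then exposed to compounds for 24 hr at 37 C. Intracellular ATP was read by CellTiter-Glo luminescence; AC50 from Hill-equation fits of concentration-response data.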

Assay [8] can be described thus: Cell Viability - LYMP2-026 (AID 989). Note: % is set by controls: 0 for no effect and ±100 for the full control effect; nearly all actives have a fitted effect of over 50% in size. In outline: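 Human lymphoblastoid cells (2500/well) in complete medium were preincubated 5 hr at 37 C, then exposed to compounds for 24 hr at 37 C. Cellular ATP was read by CellTiter-Glo luminescence; AC50 from Hill-equation fits of concentration-response data.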
Assay [9] in a line: Cell Viability - LYMP1-002 - Assay at 24 hr (AID 993). Note: % is set by controls: 0 for no effect and ±100 for the full control effect. In outline:
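Human lymphoblastoid LYMP1-002 cells, 2500/well in complete medium, were treated with compounds for 24 h at 37 C; intracellular ATP was read by CellTiter-Glo luminescence. AC50 values came from Hill-equation fits of qHTS concentration-response data.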

Assay [10] is described as follows: Cell Viability - LYMP1-002 - Assay at 40 hr (AID 994).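 Note: 0% = DMSO only and full inhibition = 92 µM tetraoctylammonium bromide; nearly all actives have a fitted effect of over 60% in size.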 Summed up:
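Human lymphoblastoid cells, 2500/well in complete medium, were preincubated 5 hr at 37 C, then exposed to compounds for 40 hr at 37 C. Intracellular ATP was read by CellTiter-Glo luminescence after 30 min at room temperature; AC50 from Hill-equation fits.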

Where [11] appears, read: measured here: cell count channel max response.
The mark [12] stands for this setting: measured here: lipid channel max response.

“And” between values parts separate entries of the source, which are not always exact repeats. Equal entries are not always repeated. Results filed as inconclusive are left out. The source made the active and inactive calls. Unless noted, calls come from the whole dose curve; as a rule, active = well fitted curve in the direction sought with a large enough effect; inconclusive = small, poorly fitted or top-dose-only effect, or another doubt; inactive = no such curve, though single readings can be large; an effect the other way counts as inactive or inconclusive.

Sequence of DNA repair nuclease/redox regulator APEX1 (Homo sapiens) (P27695 whole entry, looked up): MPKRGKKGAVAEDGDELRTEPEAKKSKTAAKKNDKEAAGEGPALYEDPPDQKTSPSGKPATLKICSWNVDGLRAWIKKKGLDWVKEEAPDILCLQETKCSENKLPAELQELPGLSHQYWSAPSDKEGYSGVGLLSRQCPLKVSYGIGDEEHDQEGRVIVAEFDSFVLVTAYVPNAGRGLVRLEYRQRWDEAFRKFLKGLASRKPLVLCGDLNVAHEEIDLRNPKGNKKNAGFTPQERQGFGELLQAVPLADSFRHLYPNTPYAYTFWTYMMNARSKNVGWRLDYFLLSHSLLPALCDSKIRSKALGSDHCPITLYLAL
Sequence of Alpha-galactosidase A (Homo sapiens) (P06280 whole entry, looked up): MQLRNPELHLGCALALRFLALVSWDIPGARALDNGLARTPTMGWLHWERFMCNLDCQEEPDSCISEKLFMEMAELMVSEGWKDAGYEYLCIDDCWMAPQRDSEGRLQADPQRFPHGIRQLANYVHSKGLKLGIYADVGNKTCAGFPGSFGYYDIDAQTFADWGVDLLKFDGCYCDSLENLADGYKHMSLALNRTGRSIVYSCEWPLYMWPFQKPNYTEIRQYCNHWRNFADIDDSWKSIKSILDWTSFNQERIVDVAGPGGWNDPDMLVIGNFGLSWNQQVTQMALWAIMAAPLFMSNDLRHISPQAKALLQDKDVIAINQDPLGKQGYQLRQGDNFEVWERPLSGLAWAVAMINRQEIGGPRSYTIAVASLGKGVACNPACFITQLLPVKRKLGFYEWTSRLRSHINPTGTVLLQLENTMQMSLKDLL

Regarding `NC(N)=NC(=O)Cc1c(Cl)cccc1Cl`, the call in [1], in [2], in assay [3] and in assay [6] was inactive. For the same compound, the figures for the activity change, negative = inhibition in [4] (at 25.7 µM (top of the series)) and in [4] (at 57.5 µM (top of the series)) were -2.29% (inactive) and 1.08% (inactive), respectively. Also, the max response in assay [4] (setting [11]) is -10.4% and 9.91%; in [4] (setting [12]), -13.2% and 12.7%. The Potency entry in assay [5] was “inactive”.
As for `O=C(CCNNC(=O)c1ccncc1)NCc1ccccc1`, the outcome in assay [1], in [2], in assay [3] and in assay [6] was inactive. Also, the activity change, negative = inhibition in [4] (at 25.7 µM (top of the series)) is -0.0465% (inactive); in assay [4] (at 57.5 µM (top of the series)), 1.21% (inactive). The max response is -2.07% and 1.8% in assay [4] (setting [11]); 0.496% and 1.66% in assay [4] (setting [12]). The Potency result in assay [5] is “inactive”.
As for `Cc1cc(C)c(/C=C2\C(=O)Nc3ccccc32)[nH]1`, the result in assay [3] and in [6] was inactive. The Potency entry in [5] was “inactive”.
Turning to `CCn1nc(C(=O)O)c(=O)c2cc3c(cc21)OCO3`, the compound was called inactive in assay [1], in [2], in assay [3] and in assay [6]. Moreover, the activity change, negative = inhibition in assay [4] (at 25.7 µM (top of the series)) was 1.1% (inactive); in assay [4] (at 57.5 µM (top of the series)), 13.5% (inactive). Besides, the max response was -2.39% and 18.6% in assay [4] (setting [11]); 0.268% and 42.8% in assay [4] (setting [12]). For the same compound, the Potency entry in [5] was “inactive”.
Take `CCN(CC)CCOCCOC(=O)C1(c2ccccc2)CCCC1`: the compound was called inactive in [1], in [2], in [3] and in assay [6]. The activity change, negative = inhibition in assay [4] (at 25.7 µM (top of the series)) is -7.98% (inactive); in assay [4] (at 57.5 µM (top of the series)), -1.81% (inactive) and 10.4% (inactive) and -0.577% (inactive). Besides, in assay [5], the Potency result was “inactive”.
With `CC(C(=O)O)c1ccc(CC2CCCC2=O)cc1` (stereo not given), the outcome in assay [3] and in assay [6] was inactive. In addition, the activity change, negative = inhibition in assay [4] (at 57.5 µM (top of the series)) is -1.18% (inactive). Besides, the results for the max response in assay [4] (setting [11]) and in assay [4] (setting [12]) were -27.7% and -27%, respectively. Moreover, in assay [5], the Potency entry was “inactive”.
As for `CC(C)NCC(O)c1cc(O)cc(O)c1` (stereo not given), the outcome in [3] and in assay [6] was inactive. Besides, the activity change, negative = inhibition in assay [4] (at 57.5 µM (top of the series)) was 10.7% (inactive) and 0.0278% (inactive). The max response in assay [4] (setting [11]) was 8.74% and -21.1%; in assay [4] (setting [12]) it was 23% and -23.1%.
Regarding `CCCCNC(=O)NS(=O)(=O)c1ccc(C)cc1`, the Potency entry in [7], in [10] and in assay [5] was “inactive” in each case. Also, the call in assay [8], in assay [9], in assay [2], in assay [3] and in assay [6] was inactive. For the same compound, the activity change, negative = inhibition was 0.284% (inactive) in [4] (at 25.7 µM (top of the series)); 5.43% (inactive) and -0.0777% (inactive) in assay [4] (at 57.5 µM (top of the series)). For the same compound, the max response in [4] (setting [11]) was -2.87% and 13.1% and 19.7%; in assay [4] (setting [12]), -2.83% and 21.8% and 21.4%.
For `Nc1nc(N)c2nc(-c3ccccc3)c(N)nc2n1`, the Potency entry in assay [7] was “inactive”. In addition, the call in assay [8], in assay [1], in assay [9] and in assay [6] was inactive. Besides, the activity change, negative = inhibition in assay [4] (at 25.7 µM (top of the series)) was -0.107% (inactive); in assay [4] (at 57.5 µM (top of the series)), -0.933% (inactive). The max response in [4] (setting [11]) was -4.41% and -12.1%; in [4] (setting [12]) it was -2.65% and -13.5%.
On to `CN(C)CCCN1c2ccccc2Sc2ccccc21`, for which the result in assay [1], in assay [2] and in assay [6] was inactive. For the same compound, the activity change, negative = inhibition in assay [4] (at 25.7 µM (top of the series)) is 0.5% (inactive); in assay [4] (at 57.5 µM (top of the series)), 7.75% (inactive) and 0.211% (inactive). The max response in [4] (setting [11]) is -16.2% and -4.1% and -25%; in [4] (setting [12]) it was -14.8% and 2.83% and -21.3%. Further, the Potency result in assay [5] is “inactive”.
For `CC[N+](C)(C)c1cccc(O)c1`, the outcome in assay [1], in assay [2] and in assay [6] was inactive. For the same compound, the activity change, negative = inhibition was 1% (inactive) in [4] (at 25.7 µM (top of the series)); 8.9% (inactive) and 0.601% (inactive) in [4] (at 57.5 µM (top of the series)). Besides, the max response is 22.3% and 9.17% and -28.2% in assay [4] (setting [11]); 23.6% and 20.6% and -27.6% in assay [4] (setting [12]). For the same compound, in assay [5], the Potency result is “inactive”.
